Results as given in PubChem BioAssay AID1345085 (National Center for Advancing Translational Sciences (NCATS), 2018).
Results filed as inconclusive are left out. Activity calls are given as the source filed them. The call rests on the fitted dose curve; in most records, active means well fitted cell-killing curve with a large enough effect; inconclusive means small, poorly fitted or top-dose-only effect, or effect the other way; inactive means no such curve, though single readings can be large or run the other way.

Tested on: JEG-3
Assay: Confirmatory qHTS for gynecologic anti-cancer compounds from libraries of approved drugs and bioactive compounds; further: nearly all actives have a fitted effect of over 55% in size
Settings: gynecologic cancer cell panel viability, ATPlite luminescence, 48 h; series mostly up to 57.6 µM
Summary of the method: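 ATPlite luminescence read-out of cell viability; IC50 from 11-point 1:3 titrations, 57.5 uM to 0.977 nM, 48 h compound exposure at 37 C, 5% CO2. Cells seeded at 1,000/well 16 h before dosing.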
Potency means the concentration at half of the fitted maximal effect.

SMILES	Potency
CC(Oc1ccc2[nH]nc(/C=C/c3cnn(CCO)c3)c2c1)c1c(Cl)cncc1Cl (stereo unspecified)	6.85 µM (active)
CCCc1nn(C)c2c(=O)[nH]c(-c3cc(S(=O)(=O)N4CCN(C)CC4)ccc3OCC)nc12	inactive
CC1=C(CO)C(=O)O[C@@H]([C@@H](C)[C@H]2CC[C@H]3[C@@H]4C[C@H]5O[C@]56[C@@H](O)C=CC(=O)[C@]6(C)[C@H]4CC[C@]23C)C1	5.3 µM (active)
Cc1nc(N)nc(N)c1-c1ccc(Cl)c(Cl)c1	17.2 µM (active)
CNC(=O)CN1CCC(Oc2cc3c(Nc4cccc(Cl)c4F)ncnc3cc2OC)CC1	inactive
Nc1ccccc1NC(=O)c1ccc(CNc2nccc(-c3cccnc3)n2)cc1	2.17 µM (active)
Nc1nc(=S)c2[nH]cnc2[nH]1	4.32 µM (active)
CC(C)Oc1ccc2c(=O)c(-c3ccccc3)coc2c1	24.3 µM (active)
Cn1c(=O)c(-c2c(Cl)cccc2Cl)cc2cnc(Nc3cccc(C(=O)O)c3)nc21	inactive
CN(C)C(CCOc1cccc2ccccc12)c1ccccc1 (stereo unspecified)	inactive
COC(=O)c1ccc2c(C(=Nc3ccc(N(C)C(=O)CN4CCN(C)CC4)cc3)c3ccccc3)c(O)[nH]c2c1	inactive
COc1ccc(-c2nc3ccc(C4=NNC(=O)CC4C)cc3[nH]2)cc1 (stereo unspecified)	21.7 µM (active)
COc1ccc2cc3[n+](cc2c1OC)CCc1cc2c(cc1-3)OCO2	3.85 µM (active)
COc1cc2c(Oc3ccc(-c4cnc(Nc5ccc(F)cc5)n(C)c4=O)cc3F)ccnc2cc1OCCCN1CCOCC1	inactive
O=C(Nc1cccnc1)N1CCC(Cc2cccc(Oc3ccc(C(F)(F)F)cn3)c2)CC1	7.69 µM (active)
Cn1cnc2c(F)c(Nc3ccc(Br)cc3Cl)c(C(=O)NOCCO)cc21	inactive

SMILES	Potency
O=C(CCCCCCNC(=O)c1cnc(N(c2ccccc2)c2ccccc2)nc1)NO	7.69 µM (active)
Cc1cc(C2CCCCC2)n(O)c(=O)c1	11.1 µM (active)
O=C1c2c(O)ccc(O)c2C(=O)c2c(NCCNCCO)ccc(NCCNCCO)c21	2.43 µM (active)
Cc1csc(NC(=O)c2sc3nc4c(c(C(F)(F)F)c3c2N)CCC4)n1	13.7 µM (active)
CC1=C(/C=C/C(C)=C/C=C/C(C)=C/C(=O)Nc2ccc(O)cc2)C(C)(C)CCC1	21.7 µM (active)
O=C(Nc1cn[nH]c1-c1nc2ccc(CN3CCOCC3)cc2[nH]1)NC1CC1	12.2 µM (active)
CC(C)C[C@H](NC(=O)[C@H](Cc1ccccc1)NC(=O)c1cnccn1)B(O)O	0.217 µM (active)
O=C(O)C1(Cc2cccc(Nc3nccs3)n2)CCC(Oc2cccc(Cl)c2F)CC1 (stereo unspecified)	inactive
O=C(/C=C/c1cccc(S(=O)(=O)Nc2ccccc2)c1)NO	1.19 µM (active)
CCC1C(=O)N(C)c2cnc(Nc3ccc(C(=O)NC4CCN(C)CC4)cc3OC)nc2N1C1CCCC1 (stereo unspecified)	0.0153 µM (active)
C=CC(=O)Nc1cccc(Oc2nc(Nc3ccc(N4CCN(C)CC4)cc3)ncc2Cl)c1	24.3 µM (active)
CCc1nc(C(N)=O)c(Nc2ccc(N3CCC(N4CCN(C)CC4)CC3)c(OC)c2)nc1NC1CCOCC1	inactive
Cc1cc(Nc2nc(N[C@@H](C)c3ncc(F)cn3)ncc2Cl)n[nH]1	inactive
Nc1ccccc1NC(=O)c1ccc(CNC(=O)OCc2cccnc2)cc1	3.85 µM (active)
CCn1c(-c2nonc2N)nc2c(C#CC(C)(C)O)ncc(OCC3CCCNC3)c21 (stereo unspecified)	inactive
